Results published in the supplement of paper PMC11732987, “Enantioselective OTUD7B fragment discovery through chemoproteomics screening and high-throughput optimisation” (Communications Chemistry, 2025).

Legend:
Assay in all cases: log2 ratio of Biotin-Ahx-Ub-VS probe labelling (fragment/DMSO); higher = less target engagement (more negative = stronger competition), active = hit call of the paper (q ≤ 0.05, log2 ratio ≤ -1)
Settings in all cases: compound concentration: 200 uM; treatment time: 3 h
ALG13 = molecular target: T1, ALG13 (UniProt Q9NP73)
T1 sequence (whole entry): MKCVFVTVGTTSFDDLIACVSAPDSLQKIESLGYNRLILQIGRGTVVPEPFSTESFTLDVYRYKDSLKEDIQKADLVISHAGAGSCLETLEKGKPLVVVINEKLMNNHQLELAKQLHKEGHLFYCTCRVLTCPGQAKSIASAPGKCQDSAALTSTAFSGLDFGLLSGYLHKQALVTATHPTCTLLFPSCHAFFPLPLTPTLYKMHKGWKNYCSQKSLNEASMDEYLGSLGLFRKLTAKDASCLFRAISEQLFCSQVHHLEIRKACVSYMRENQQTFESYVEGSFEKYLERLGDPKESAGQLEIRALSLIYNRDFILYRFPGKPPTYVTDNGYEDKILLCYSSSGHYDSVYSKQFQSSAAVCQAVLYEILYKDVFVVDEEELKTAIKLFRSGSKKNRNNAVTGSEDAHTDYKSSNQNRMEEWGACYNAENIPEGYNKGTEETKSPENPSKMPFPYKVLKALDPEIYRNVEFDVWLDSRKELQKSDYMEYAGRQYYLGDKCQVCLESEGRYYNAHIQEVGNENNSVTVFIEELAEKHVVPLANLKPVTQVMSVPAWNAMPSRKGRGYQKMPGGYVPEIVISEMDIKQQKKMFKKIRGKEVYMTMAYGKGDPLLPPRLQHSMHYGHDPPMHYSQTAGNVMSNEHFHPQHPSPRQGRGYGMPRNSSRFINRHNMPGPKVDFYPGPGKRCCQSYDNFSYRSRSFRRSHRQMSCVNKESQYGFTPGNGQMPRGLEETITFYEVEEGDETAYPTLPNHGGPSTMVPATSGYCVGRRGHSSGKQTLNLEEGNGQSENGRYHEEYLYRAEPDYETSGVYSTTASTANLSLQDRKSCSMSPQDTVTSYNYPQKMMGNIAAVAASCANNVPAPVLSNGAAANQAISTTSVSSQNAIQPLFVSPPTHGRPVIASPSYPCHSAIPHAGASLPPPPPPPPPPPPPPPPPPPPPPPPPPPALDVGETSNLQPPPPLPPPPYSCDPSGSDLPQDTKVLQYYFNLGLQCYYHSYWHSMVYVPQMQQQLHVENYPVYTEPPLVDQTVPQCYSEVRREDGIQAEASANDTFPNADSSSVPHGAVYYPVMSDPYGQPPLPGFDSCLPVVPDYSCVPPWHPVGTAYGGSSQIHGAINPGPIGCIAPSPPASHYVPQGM
Procedure, shortened: (§1)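 HEK293T lysate (495 µg per sample, in Tris/CHAPS/IGEPAL buffer with protease inhibitors) was exposed in triplicate for 3 h to fragment at 200 µM or to vehicle, then to Biotin-Ahx-Ub-VS at 0.5 µM final for 1 h. Labelled DUBs were enriched on NeutrAvidin, digested with LysC and trypsin, and analysed by diaPASEF LC-MS/MS. Spectronaut label-free quantities were normalised to the global median, and values are average log2 ratios of fragment over vehicle from an unpaired t-test. Only proteins with ≥2 unique peptides were used.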

ATXN3 = ATXN3 (UniProt P54252)
Chain of ATXN3 (P54252 whole entry): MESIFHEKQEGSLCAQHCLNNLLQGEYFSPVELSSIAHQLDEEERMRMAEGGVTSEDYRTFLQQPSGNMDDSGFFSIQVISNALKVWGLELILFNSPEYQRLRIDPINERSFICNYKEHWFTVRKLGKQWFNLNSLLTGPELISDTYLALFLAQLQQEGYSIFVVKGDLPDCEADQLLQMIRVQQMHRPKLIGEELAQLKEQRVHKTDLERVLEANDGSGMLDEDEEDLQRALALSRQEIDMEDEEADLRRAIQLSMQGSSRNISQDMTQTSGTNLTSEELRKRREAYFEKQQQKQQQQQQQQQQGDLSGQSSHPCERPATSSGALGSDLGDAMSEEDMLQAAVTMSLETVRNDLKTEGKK
Procedure, shortened: as §1

BAP1 = molecular target: T2, BAP1 (UniProt Q92560)
T2 sequence (whole entry): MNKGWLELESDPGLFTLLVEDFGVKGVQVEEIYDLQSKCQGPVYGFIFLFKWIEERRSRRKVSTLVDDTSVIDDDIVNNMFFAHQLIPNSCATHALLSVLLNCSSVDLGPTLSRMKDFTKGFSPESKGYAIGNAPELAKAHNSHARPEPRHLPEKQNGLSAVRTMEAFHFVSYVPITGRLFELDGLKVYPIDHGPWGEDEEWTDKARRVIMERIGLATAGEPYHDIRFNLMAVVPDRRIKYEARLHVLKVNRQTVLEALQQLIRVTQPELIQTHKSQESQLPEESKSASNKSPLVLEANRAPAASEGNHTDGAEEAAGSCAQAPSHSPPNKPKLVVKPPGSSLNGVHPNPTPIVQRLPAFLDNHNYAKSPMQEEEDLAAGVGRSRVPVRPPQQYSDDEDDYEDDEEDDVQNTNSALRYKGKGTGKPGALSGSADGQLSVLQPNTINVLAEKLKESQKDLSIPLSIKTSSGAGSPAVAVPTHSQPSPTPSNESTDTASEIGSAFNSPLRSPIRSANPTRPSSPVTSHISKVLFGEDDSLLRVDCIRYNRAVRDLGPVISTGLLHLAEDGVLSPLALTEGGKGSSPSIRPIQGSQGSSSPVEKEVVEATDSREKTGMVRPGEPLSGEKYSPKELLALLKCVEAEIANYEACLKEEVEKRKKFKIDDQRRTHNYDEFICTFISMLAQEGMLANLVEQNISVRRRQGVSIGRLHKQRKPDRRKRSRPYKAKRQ
Procedure, shortened: as §1

EIF3F = EIF3F (UniProt O00303)
Chain of EIF3F (O00303 whole entry): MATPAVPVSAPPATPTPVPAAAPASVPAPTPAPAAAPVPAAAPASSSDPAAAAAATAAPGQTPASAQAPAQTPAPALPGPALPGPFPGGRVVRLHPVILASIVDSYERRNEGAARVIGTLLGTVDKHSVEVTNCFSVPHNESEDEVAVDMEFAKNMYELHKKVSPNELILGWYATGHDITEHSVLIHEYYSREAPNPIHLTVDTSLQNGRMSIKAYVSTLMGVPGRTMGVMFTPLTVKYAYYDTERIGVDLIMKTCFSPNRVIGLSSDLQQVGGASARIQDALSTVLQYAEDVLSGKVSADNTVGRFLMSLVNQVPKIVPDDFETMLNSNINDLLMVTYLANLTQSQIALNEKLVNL
Procedure, shortened: as §1

EIF3H = EIF3H (UniProt O15372)
Chain of EIF3H (O15372 whole entry): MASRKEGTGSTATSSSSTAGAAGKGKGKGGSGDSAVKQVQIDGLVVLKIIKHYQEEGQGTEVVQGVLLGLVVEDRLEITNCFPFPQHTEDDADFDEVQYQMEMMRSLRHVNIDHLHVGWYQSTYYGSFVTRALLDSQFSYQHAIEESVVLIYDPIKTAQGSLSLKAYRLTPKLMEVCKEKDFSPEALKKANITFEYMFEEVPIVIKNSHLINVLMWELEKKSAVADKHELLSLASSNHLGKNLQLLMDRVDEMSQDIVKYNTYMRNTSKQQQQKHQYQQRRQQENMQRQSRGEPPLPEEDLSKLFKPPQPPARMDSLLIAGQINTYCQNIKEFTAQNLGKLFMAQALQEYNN
Procedure, shortened: as §1

FAM105A = molecular target: T3, FAM105A (UniProt Q9NUU6)
T3 sequence (whole entry): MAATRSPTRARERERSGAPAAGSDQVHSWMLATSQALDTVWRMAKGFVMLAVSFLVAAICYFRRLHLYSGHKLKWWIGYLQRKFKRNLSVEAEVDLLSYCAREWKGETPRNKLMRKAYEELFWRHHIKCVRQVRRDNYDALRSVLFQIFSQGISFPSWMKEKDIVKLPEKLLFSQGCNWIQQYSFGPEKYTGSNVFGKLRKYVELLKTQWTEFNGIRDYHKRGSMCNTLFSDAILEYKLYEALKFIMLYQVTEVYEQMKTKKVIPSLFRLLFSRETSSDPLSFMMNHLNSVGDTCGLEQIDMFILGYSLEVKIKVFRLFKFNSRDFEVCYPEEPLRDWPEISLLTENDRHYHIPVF
Procedure, shortened: as §1

OTUB1 = OTUB1 (UniProt Q96FW1)
Chain of OTUB1 (Q96FW1 whole entry): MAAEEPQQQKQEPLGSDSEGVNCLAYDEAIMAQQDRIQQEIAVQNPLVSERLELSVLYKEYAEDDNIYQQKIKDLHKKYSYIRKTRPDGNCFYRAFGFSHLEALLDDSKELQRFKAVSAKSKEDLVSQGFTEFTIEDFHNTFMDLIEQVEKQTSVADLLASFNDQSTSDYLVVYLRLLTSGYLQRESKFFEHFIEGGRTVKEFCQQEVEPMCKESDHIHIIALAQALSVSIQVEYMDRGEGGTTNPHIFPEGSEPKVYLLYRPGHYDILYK
Procedure, shortened: as §1

OTUD4 = molecular target: T4, OTUD4 (UniProt Q01804)
T4 sequence (whole entry): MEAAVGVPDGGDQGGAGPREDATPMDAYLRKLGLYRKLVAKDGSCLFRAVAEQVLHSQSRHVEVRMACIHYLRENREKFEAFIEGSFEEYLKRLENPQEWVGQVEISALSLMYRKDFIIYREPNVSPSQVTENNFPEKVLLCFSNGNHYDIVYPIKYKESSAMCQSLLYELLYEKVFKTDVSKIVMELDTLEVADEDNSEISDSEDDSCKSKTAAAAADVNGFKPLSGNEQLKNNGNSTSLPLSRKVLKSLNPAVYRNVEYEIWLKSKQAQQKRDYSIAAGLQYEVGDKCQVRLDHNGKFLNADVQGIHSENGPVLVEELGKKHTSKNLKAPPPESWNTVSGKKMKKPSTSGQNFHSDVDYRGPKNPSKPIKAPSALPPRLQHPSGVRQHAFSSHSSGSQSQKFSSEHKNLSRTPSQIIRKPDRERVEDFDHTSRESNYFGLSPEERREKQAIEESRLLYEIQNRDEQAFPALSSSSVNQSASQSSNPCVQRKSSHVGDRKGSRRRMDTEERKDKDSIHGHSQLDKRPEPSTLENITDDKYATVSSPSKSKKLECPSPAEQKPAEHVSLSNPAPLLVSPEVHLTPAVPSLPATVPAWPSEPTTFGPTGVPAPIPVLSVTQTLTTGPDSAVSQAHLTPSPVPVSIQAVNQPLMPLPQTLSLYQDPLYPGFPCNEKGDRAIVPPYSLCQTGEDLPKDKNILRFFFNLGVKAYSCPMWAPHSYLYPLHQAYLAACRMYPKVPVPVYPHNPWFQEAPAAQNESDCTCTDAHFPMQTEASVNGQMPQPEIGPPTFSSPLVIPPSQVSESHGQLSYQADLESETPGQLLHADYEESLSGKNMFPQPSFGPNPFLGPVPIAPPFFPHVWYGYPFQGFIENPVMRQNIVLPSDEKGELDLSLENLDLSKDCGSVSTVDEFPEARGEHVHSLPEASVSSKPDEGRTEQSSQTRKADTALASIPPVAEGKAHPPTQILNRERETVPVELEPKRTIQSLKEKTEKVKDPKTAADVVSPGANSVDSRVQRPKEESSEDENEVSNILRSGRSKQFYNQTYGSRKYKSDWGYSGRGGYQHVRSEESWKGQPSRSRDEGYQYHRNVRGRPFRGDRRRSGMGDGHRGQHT
Procedure, shortened: as §1

OTUD5 = molecular target: T5, OTUD5 (UniProt Q96G74)
T5 sequence (whole entry): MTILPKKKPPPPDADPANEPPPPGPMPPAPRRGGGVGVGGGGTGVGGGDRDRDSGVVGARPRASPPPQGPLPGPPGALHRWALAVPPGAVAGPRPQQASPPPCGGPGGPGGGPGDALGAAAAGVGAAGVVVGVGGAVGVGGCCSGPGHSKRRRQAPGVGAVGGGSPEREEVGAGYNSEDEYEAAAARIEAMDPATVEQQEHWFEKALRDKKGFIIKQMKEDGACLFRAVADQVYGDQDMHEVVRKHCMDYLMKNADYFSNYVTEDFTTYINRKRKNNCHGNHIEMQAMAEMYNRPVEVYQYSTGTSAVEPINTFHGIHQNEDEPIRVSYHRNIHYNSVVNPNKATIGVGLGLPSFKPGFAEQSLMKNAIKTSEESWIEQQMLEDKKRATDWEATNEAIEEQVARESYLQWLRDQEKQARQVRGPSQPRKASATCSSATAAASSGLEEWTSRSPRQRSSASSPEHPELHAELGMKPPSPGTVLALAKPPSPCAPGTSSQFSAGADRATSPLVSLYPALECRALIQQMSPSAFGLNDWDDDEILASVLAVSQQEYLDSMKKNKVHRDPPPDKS
Procedure, shortened: as §1

Measured: log2 ratio of Biotin-Ahx-Ub-VS probe labelling

CN(CCc1ncc(Br)cn1)C(=O)CCl.Cl
inactive: ALG13 -0.0179 | ATXN3 -0.617 | BAP1 -0.611 | EIF3F -0.295 | EIF3H 0.145 | FAM105A 0.245 | OTUB1 0.000215 | OTUD4 -0.616 | OTUD5 -0.588
